Values without a mark were called inactive. Where a call stands in place of a potency, no number is given. For some assays here: Potency and affinity values are given separately. Calls of active or inactive are those of the source. Unless noted, the rule behind the calls is not given here.
Tests used:
[1] = antimalarial activity against Dd2 strain (AID 2302;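 active = growth inhibition above 50% at the single 2 µM test dose, taken to imply half-maximal potency below 2 µM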); conditions: P. falciparum Dd2 in RBCs, LDH growth readout, 72 h; at 2 µM; stronger effect = higher value
[2] = human hepatoma cell viability loss – ATP luminescence, cytotoxicity control for P. falciparum antimalarial project, primary screen (AID 2303;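 active = inhibition above 50%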); conditions: HepG2 viability, 24-48 h, at 10 µM, stronger effect = higher value
[3] = biological target: L-lactate dehydrogenase (Plasmodium falciparum (isolate CDC / Honduras)) (UniProt Q27743); test: PfLDH activity inhibition – cell lysate, 3D7 strain, counter-screen for P. falciparum growth inhibition project (AID 2304); conditions: P. falciparum 3D7 crude extract, LDH APAD/NBT absorbance; at 2 µM; stronger effect = higher value
L-lactate dehydrogenase (Plasmodium falciparum (isolate CDC / Honduras)), sequence (Q27743 whole entry, looked up): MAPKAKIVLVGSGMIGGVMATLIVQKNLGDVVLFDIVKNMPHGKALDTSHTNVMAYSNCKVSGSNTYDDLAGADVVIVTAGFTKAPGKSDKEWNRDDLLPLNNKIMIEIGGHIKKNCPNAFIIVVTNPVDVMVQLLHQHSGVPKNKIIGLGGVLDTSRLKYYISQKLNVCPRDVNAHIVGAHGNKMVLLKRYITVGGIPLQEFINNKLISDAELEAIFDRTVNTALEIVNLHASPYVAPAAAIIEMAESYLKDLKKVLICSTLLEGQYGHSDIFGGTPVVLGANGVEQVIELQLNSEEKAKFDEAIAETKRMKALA

[4] = inhibition of 3D7 malaria parasite growth – strain 3D7 (AID 2306); conditions: P. falciparum 3D7 erythrocytic growth, LDH absorbance, 72 h; at 2 µM; stronger effect = higher value
[5] = biological target: Calcium-dependent protein kinase 1 (Plasmodium falciparum (isolate 3D7)) (UniProt P62344); test: PfCDPK1 kinase inhibitors, biochemical, TCAMS library (AID 1159585; cut-off not given, nearly all actives have IC50 up to about 0.98 µM;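 note: inhibitors leave more ATP so luminescence rises with inhibition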); conditions: recombinant PfCDPK1, Kinase-Glo ATP depletion luminescence
Calcium-dependent protein kinase 1 (Plasmodium falciparum (isolate 3D7)), sequence (P62344 whole entry, looked up): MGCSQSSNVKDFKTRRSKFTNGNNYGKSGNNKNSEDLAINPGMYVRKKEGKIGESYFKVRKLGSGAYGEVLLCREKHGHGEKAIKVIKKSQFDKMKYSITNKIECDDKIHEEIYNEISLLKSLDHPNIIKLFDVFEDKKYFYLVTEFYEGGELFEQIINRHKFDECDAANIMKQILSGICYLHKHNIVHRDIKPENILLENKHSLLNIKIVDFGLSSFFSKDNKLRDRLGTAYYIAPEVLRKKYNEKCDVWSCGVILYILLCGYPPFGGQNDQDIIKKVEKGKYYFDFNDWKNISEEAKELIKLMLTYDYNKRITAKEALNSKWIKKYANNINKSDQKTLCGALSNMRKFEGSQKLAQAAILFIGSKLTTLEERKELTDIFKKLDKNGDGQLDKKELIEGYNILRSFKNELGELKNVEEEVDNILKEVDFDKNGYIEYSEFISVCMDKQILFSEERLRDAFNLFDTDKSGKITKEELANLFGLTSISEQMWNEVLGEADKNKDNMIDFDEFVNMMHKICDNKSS

[6] = biological target: Plasmodium falciparum protein kinase 6 (PK6, PF3D7_1337100) (UniProt Q8IDW1); test: PfPK6 kinase inhibitors, biochemical, TCAMS library (AID 1159586); conditions: recombinant PfPK6, Kinase-Glo ATP depletion luminescence
Plasmodium falciparum protein kinase 6 (PK6, PF3D7_1337100), sequence (Q8IDW1 1-305): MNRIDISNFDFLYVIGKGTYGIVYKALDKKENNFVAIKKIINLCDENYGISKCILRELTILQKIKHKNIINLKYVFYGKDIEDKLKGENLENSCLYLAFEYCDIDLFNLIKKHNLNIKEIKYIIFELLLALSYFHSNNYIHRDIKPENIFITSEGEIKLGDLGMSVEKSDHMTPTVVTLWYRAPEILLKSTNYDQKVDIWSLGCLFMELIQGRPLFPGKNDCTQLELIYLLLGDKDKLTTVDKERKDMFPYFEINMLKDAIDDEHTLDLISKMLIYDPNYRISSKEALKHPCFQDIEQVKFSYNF

[7] = biological target: Protein kinase 7 (PK7), Plasmodium falciparum 3D7 (PF3D7_0213400) (UniProt Q7YTF7); test: inhibition of Plasmodium PK7 catalytic activity – biochemical, TCAMS antimalarial set, Kinase-Glo luminescence (AID 1159587); conditions: recombinant PfPK7, Kinase-Glo ATP depletion luminescence
Protein kinase 7 (PK7), Plasmodium falciparum 3D7 (PF3D7_0213400), sequence (Q7YTF7 1-343): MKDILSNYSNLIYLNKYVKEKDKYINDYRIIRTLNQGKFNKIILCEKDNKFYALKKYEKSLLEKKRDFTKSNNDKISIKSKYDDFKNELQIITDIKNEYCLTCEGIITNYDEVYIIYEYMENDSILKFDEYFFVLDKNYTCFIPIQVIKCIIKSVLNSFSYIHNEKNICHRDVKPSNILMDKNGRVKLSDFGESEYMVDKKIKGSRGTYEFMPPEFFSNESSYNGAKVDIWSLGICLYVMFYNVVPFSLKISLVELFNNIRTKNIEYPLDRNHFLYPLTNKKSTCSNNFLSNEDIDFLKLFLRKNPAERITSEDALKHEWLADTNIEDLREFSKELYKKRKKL

[8] = biological target: Calcium-dependent protein kinase 4 (Plasmodium falciparum (isolate 3D7)) (UniProt Q8IBS5); test: PfCDPK4 kinase inhibitors, biochemical, TCAMS library (AID 1159588; cut-off not given, nearly all actives have IC50 up to about 0.91 µM); conditions: recombinant PfCDPK4, Kinase-Glo ATP depletion luminescence
Calcium-dependent protein kinase 4 (Plasmodium falciparum (isolate 3D7)), sequence (Q8IBS5 whole entry, looked up): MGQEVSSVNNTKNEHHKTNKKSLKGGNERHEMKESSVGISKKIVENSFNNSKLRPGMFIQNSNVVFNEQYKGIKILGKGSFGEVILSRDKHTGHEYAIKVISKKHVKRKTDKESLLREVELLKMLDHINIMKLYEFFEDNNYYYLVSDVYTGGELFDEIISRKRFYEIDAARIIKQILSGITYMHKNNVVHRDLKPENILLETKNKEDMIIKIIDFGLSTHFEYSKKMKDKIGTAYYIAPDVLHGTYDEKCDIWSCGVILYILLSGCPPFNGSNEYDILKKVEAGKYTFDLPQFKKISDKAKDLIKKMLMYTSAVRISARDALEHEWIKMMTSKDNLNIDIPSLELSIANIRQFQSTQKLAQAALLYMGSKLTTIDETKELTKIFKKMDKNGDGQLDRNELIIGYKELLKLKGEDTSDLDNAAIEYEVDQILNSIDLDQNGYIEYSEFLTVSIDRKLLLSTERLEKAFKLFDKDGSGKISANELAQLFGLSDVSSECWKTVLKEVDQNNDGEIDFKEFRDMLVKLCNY

Structure (SMILES) | growth inhibition [1] | inhibition [2] | inhibition [3] [%] | growth inhibition [4] | outcome [5] | outcome [6] | outcome [7] | outcome [8]
Cc1c(C(=O)N2CCCC(C(F)(F)F)C2)sc2cccc(F)c12 (stereo not given) | 89% (active) | -4% | 1 | 99% (active) | inactive | inactive | inactive | inactive
CC(Cc1ccc(C(=O)Nc2ccc(CC(C)NCCc3cccc(Cl)c3)cc2)cc1)NCCc1ccc(C(F)(F)F)cc1 (stereo not given) | 88% (active) | 98% (active) | -4 | 101% (active) | inactive | inactive | inactive | inactive
O=S(=O)(NCCN1CCCC1)c1ccc(-c2cccc(CNCc3ccc(F)cc3)c2)cc1 | 41% | 76% (active) | -2 | 100% (active) | inactive | inactive | inactive | inactive
Cn1ccnc1CNC(=O)c1ccc(-c2ccc(-c3nc4ccc(C(F)(F)F)cc4[nH]3)s2)cc1 | 43% | 40% | 3 | 101% (active) | inactive | inactive | inactive | inactive
CCOc1cc(-c2nnc3[nH]c(=O)n(C)c(=O)c3n2)ccc1OC(C)C | 86% (active) | 15% | 1 | 97% (active) | inactive | inactive | inactive | inactive
OC(CNCc1ccccc1OCc1ccccc1)c1cccc(C(F)(F)F)c1 (stereo not given) | 99% (active) | 12% | -2 | 99% (active) | inactive | inactive | inactive | inactive
Cc1cccc2[nH]c(-c3cccc(-c4cccc(NC(=O)C5CC(=O)Nc6ccccc65)c4)c3)nc12 (stereo not given) | 25% | 13% | 0 | 85% (active) | inactive | inactive | inactive | inactive
O=C(Nc1ccccc1)c1cnc[nH]1 | -1% | -7% | 1 | 92% (active) | inactive | inactive | inactive | inactive
CCCN(Cc1ccc(C)cc1)Cc1cc(=O)c2cc(Cl)ccc2[nH]1 | 91% (active) | 51% (active) | 4 | 86% (active) | inactive | inactive | inactive | inactive
O=C(Nc1ccc(F)c(Cl)c1)c1cc([N+](=O)[O-])cc2cn[nH]c12 | 67% (active) | 32% | -4 | 100% (active) | inactive | inactive | inactive | inactive
CCCCC([C@@H](Cc1ccc2ccccc2c1)C(=O)N[C@H](C(=O)NC)C(C)(C)C)N(O)C=O (stereo not given in full) | 97% (active) | -6% | 5 | 100% (active) | inactive | inactive | inactive | inactive
Cc1cc(Br)c(OCCCON2C(N)=NC(N)=NC2(C)C)c(Br)c1 | 97% (active) | 62% (active) | -3 | 95% (active) | inactive | inactive | inactive | inactive
O=C(Nc1cccc(CN2CCCN(CCc3ccccc3)CC2)c1)c1cc2ccccc2s1 | 39% | 37% | 4 | 93% (active) | inactive | inactive | inactive | inactive
CCc1ccc(NC(=O)c2ccc(CN3CCCN(Cc4ccc(C)s4)CC3)cc2)cc1 | -2% | 48% | -2 | 87% (active) | inactive | inactive | inactive | inactive
CS(=O)(=O)CCNc1nccc(N2CCc3ncnc(Nc4ccc(OCc5cccc(F)c5)c(Cl)c4)c3C2)n1 | 100% (active) | 8% | -4 | 101% (active) | inactive | inactive | inactive | inactive
c1cc(-c2ccc(CNC3CCOCC3)cc2)cc(-c2nc3ccccc3[nH]2)c1 | 100% (active) | 30% | 3 | 100% (active) | inactive | inactive | inactive | inactive
COc1ccccc1CCNc1nccc(N[C@@H](Cc2ccccc2)C(=O)NCc2cccs2)n1 | 79% (active) | 34% | 3 | 90% (active) | inactive | inactive | inactive | inactive
CCOc1ccccc1C=CC(=O)Nc1ccc2nc(N3CCN(C)CC3)cc(C)c2c1 | 91% (active) | 16% | -1 | 102% (active) | inactive | inactive | inactive | inactive
NCc1ccc(-c2cccc(CNC3CCN(Cc4ccccc4)CC3)c2)cc1 | 50% (active) | 24% | -7 | 100% (active) | inactive | inactive | inactive | inactive
O=[N+]([O-])c1cccc(CNC2CCN(Cc3ccc(Cl)c(Cl)c3)CC2)c1 | 71% (active) | 5% | 3 | 100% (active) | inactive | inactive | inactive | inactive

Structure (SMILES) | growth inhibition [1] | inhibition [2] | inhibition [3] [%] | growth inhibition [4] | outcome [5] | outcome [6] | outcome [7] | outcome [8]
CCN1CCN(CCCNc2ccnc3cc(Cl)ccc23)CC1 | 77% (active) | 7% | 2 | 101% (active) | inactive | inactive | inactive | inactive
COc1cc(NC(=O)c2cc([N+](=O)[O-])ccc2NC(=O)CNC2CCCCC2C)cc(OC)c1 (stereo not given) | 78% (active) | -2% | 3 | 87% (active) | inactive | inactive | inactive | inactive
COc1ccc(CNCc2ccc(-c3cccc(-c4nc5c(C)cccc5[nH]4)c3)cc2)cc1 | 101% (active) | 69% (active) | -7 | 102% (active) | inactive | inactive | inactive | inactive
COc1ccc(Cl)cc1N1CCN(CCCNC(=O)c2ccc(-c3nc4cc(Cl)c(C)cc4[nH]3)s2)CC1 | 97% (active) | -1% | 1 | 102% (active) | inactive | inactive | inactive | inactive
CCCNC(=O)c1cncc(-c2ccc(CNC3Cc4ccccc4C3)cc2)c1 | 21% | 9% | -8 | 97% (active) | inactive | inactive | inactive | inactive
Oc1c(Br)cc2oc3c(c2c1CNCc1ccccc1)CCCC3 | 74% (active) | -19% | 0 | 99% (active) | inactive | inactive | inactive | inactive
Cn1nccc1C(=O)NCCNCc1cccc(-c2ccc(-c3nc4ccccc4[nH]3)cc2)c1 | 98% (active) | 19% | 4 | 100% (active) | inactive | inactive | inactive | inactive
NC1CCN(c2nc(NCCCc3ccc(O)cc3)nc(NCc3ccccc3-c3ccccc3)n2)CC1 | 45% | 11% | 4 | 102% (active) | inactive | inactive | inactive | inactive
COc1ccc2ncc(F)c(CCN3CC[C@@H](CNCc4cc(C)c5c(c4)OCCO5)C3)c2n1 | 44% | 22% | 0 | 98% (active) | inactive | inactive | inactive | inactive
COc1ccccc1C1CN(CCNC(=O)c2ncc(C)[nH]2)Cc2ccccc2O1 (stereo not given) | 86% (active) | 4% | 0 | 90% (active) | inactive | inactive | inactive | inactive
Cc1ccc2sc(N3CCN(C(=O)c4ccc([N+](=O)[O-])o4)CC3)nc2c1C | 86% (active) | -7% | 5 | 90% (active) | inactive | inactive | inactive | inactive
Nc1ccc2[nH]cc(C3CCN(CC4CCC(NC(=O)/C=C/c5ccc(Cl)c(Cl)c5)CC4)CC3)c2n1 (stereo not given) | 93% (active) | 18% | 1 | 100% (active) | inactive | inactive | inactive | inactive
O=C(Cc1ccc(NC(=O)c2ccc(O)c(-c3ccc(Cl)c(Cl)c3)c2)cc1)NCCc1ccc(Cl)c(Cl)c1 | 88% (active) | -6% | 2 | 99% (active) | inactive | inactive | inactive | inactive
Cn1cncc1C(=O)Nc1cccc(-c2cccc(-c3nc4ccc(F)cc4[nH]3)c2)c1 | 45% | 16% | 3 | 102% (active) | inactive | inactive | inactive | inactive
Cc1ccc(NC(=O)N2CCCN(CCCCCNC(=O)/C=C/c3ccc(Cl)c(Cl)c3)CC2)cc1 | 2% | 12% | -6 | 99% (active) | inactive | inactive | inactive | inactive
O=C(NCCCCN1CCC(c2ccc(C(F)(F)F)cc2C(F)(F)F)CC1)c1ccc(NC(=O)c2ccc(Cl)cc2)cc1 | 59% (active) | 4% | 7 | 99% (active) | inactive | inactive | inactive | inactive
CC(C)[C@H](NC(=O)c1c(CN2CCC(N3CCCCC3)CC2)c(-c2ccccc2)nc2cc(O)ccc12)c1ccccc1 | 73% (active) | 10% | 4 | 100% (active) | inactive | inactive | inactive | inactive
CCOc1cc(C)ccc1C1CCN(CCCCNC(=O)c2ccc(-c3ccc(C(F)(F)F)cn3)cc2)CC1 | 45% | 55% (active) | 5 | 99% (active) | inactive | inactive | inactive | inactive
COc1cccc(NC(=O)NC2CCN(CCCCCNC(=O)/C=C/c3ccc(Cl)c(Cl)c3)CC2)c1 | 8% | 14% | -1 | 102% (active) | inactive | inactive | inactive | inactive
c1cc(CNCCN2CCNCC2)cc(-c2cccc(-c3nc4ccccc4[nH]3)c2)c1 | 1% | 11% | -3 | 89% (active) | inactive | inactive | inactive | inactive

Reference: PubChem BioAssay
